Data on 22 molecules can be found in PubChem BioAssay.

By remaining activity is commonly meant the signal under treatment as a percentage of the control signal.

Values joined by “and” are separate entries in the source; they are usually repeats but may differ in a detail not shown here. Equal entries are not always repeated. Inconclusive results are not listed. Active and inactive are the calls of the source. Unless noted, how the calls were made is not given here.

A short description of assay [1]: modulation of C. elegans fzo-1 (AID 1259413).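 Further: fzo-1 mutant C. elegans worms in liquid wells.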 As to conditions: C. elegans fzo-1 modulator screen, mean read-out; stronger effect = higher value.
Assay [2] is described as follows: differential killing of epithelial or mesenchymal cells, primary screen, imaging, PC-3E GFP, TEM4-18 mCherry, co-culture (AID 1345086;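 active means compounds killing one labelled cell type while sparing the other, by normalised counts and ratio limits, not self-fluorescent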;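 on all read-outs here: cells exposed to compound for 72 h before imaging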;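 on red/green cell ratio (normalised): normalised mesenchymal count divided by normalised epithelial count so high means epithelial killing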). As to conditions: imaging cell counts, at 1 µM; for red/green cell ratio (normalised): actives lie on both sides, counts scaled to control wells, 1 = unselective.
Assay [3] relates to Aerobactin synthetase IucA (Klebsiella pneumoniae). Briefly: IucA aerobactin synthetase inhibitors, biochemical, Tocris library, absorbance (AID 1345561).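 Further: 100% = enzyme without compound and 0% = no enzyme.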 As to conditions: purified IucA enzyme assay, absorbance (OD) read-out; stronger effect = lower value;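 tested at 8 µM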.
A short description of assay [4]: growth inhibition of DIPG glioma cells, dose response, cell-based, SU-DIPG-XVII, MIPE5.0, CellTiter-Glo, qHTS (AID 1347060; cut-off not given, nearly all actives have AC50 up to about 26 µM). As to conditions: SU-DIPG-XVII viability, CellTiter-Glo ATP luminescence.
Assay [5] is described as follows: growth inhibition of DIPG glioma cells, dose response, cell-based, SU-DIPG-XIII, MIPE4.0, CellTiter-Glo, qHTS (AID 1347061; cut-off not given, nearly all actives have AC50 up to about 37 µM;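 further: cells exposed to compound for 48 hours before readout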). As to conditions: SU-DIPG-XIII viability, CellTiter-Glo ATP luminescence. (In general: Cellular ATP, detected with luciferase, serves as a proxy for viable cell number.)
Assay [6] in a line: growth inhibition of DIPG glioma cells, dose response, cell-based, JHH-DIPG-1, MIPE4.0, CellTiter-Glo, qHTS (AID 1347062; cut-off not given, nearly all actives have AC50 up to about 27 µM). As to conditions: JHH-DIPG-1 viability, CellTiter-Glo ATP luminescence.
Assay [7] is described as follows: growth inhibition of DIPG glioma cells, dose response, cell-based, SU-DIPG-IV, MIPE4.0, CellTiter-Glo, qHTS (AID 1347063; cut-off not given, nearly all actives have AC50 up to about 30 µM;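 further: compound exposure lasted 48 hours before the viability readout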). As to conditions: SU-DIPG-IV viability, CellTiter-Glo ATP luminescence.
Assay [8] can be described thus: growth inhibition of DIPG glioma cells, dose response, cell-based, SU-DIPG-XIII, MIPE5.0, CellTiter-Glo, qHTS (AID 1347064; cut-off not given, nearly all actives have AC50 up to about 23 µM). As to conditions: SU-DIPG-XIII viability, CellTiter-Glo ATP luminescence.
The mark [9] stands for this setting: measured here: epithelial PC-3E GFP cell survival.
Where [10] appears, read: measured here: mesenchymal TEM4-18 mCherry cell survival.

With `O=C(O)/C=C/c1ccc(Cn2ccnc2)cc1`, in assay [1], the mean signal is 275 (inactive). Further, in assay [2], the red/green cell ratio (normalised) was 1.06 (inactive). Also, the normalised cell number came to 1 in assay [2] (setting [9]) and 1.05 in assay [2] (setting [10]). Also, the remaining activity in assay [3] was 107% (inactive). Moreover, the outcome in assay [4], in assay [5], in assay [6], in assay [7] and in assay [8] was inactive.
Turning to `COc1ccc(CN2CCN(C(c3ccc(F)cc3)c3ccc(F)cc3)CC2)c(OC)c1OC`, the mean signal in assay [1] was 204 (inactive). For the same molecule, the red/green cell ratio (normalised) in assay [2] is 1.08 (inactive). Moreover, the figures for the normalised cell number in assay [2] (setting [9]) and in assay [2] (setting [10]) were 0.96 and 1.03, respectively.
Take `c1cnc(N2CCN(Cc3ccc4c(c3)OCO4)CC2)nc1`: the mean signal in assay [1] was 255 (inactive). In addition, the red/green cell ratio (normalised) in assay [2] was 1.12 (inactive). Besides, the results for the normalised cell number in assay [2] (setting [9]) and in assay [2] (setting [10]) were 0.85 and 0.96, respectively. Further, the remaining activity in assay [3] was 119% (inactive).
Regarding `COc1cc2c(cc1OC)C(=O)C(CC1CCN(Cc3ccccc3)CC1)C2` (stereo not drawn), in assay [1], the mean signal is 214 (inactive). For the same molecule, the red/green cell ratio (normalised) in assay [2] is 1.04 (inactive). The normalised cell number in assay [2] (setting [9]) was determined as 1.04; in assay [2] (setting [10]) it was 1.09.
For `Oc1c(Cl)cc(Cl)c(Cl)c1Cc1c(O)c(Cl)cc(Cl)c1Cl`, in assay [1], the mean signal was 211 (inactive). Further, the red/green cell ratio (normalised) in assay [2] was 0.64 (inactive). For the same molecule, the normalised cell number stood at 0.83 in assay [2] (setting [9]) and 0.53 in assay [2] (setting [10]).
As to `CCOC(=O)OC(C)OC1=C(C(=O)Nc2ccccn2)N(C)S(=O)(=O)c2ccccc21` (stereo not drawn), in assay [1], the mean signal was 259 (inactive). The red/green cell ratio (normalised) in assay [2] was 1.19 (inactive). Also, the normalised cell number amounted to 0.84 in assay [2] (setting [9]) and 1 in assay [2] (setting [10]).
Turning to `CC(C)(C(=O)c1cccnc1)c1cccnc1`, the mean signal in assay [1] is 259 (inactive). For the same molecule, the red/green cell ratio (normalised) in assay [2] was 0.85 (inactive). In addition, the normalised cell number in assay [2] (setting [9]) came out at 1.21; in assay [2] (setting [10]), 1.04.
Taken in the same sequence, the figures for `OCCOCCN1CCN(C2=Nc3ccccc3Sc3ccccc32)CC1` were 248 (inactive), 0.87 (inactive), 1.08 and 0.94.
Turning to `COc1ccc(C(=O)NCc2ccc(OCCN(C)C)cc2)cc1OC`, in assay [1], the mean signal was 262 (inactive). The red/green cell ratio (normalised) in assay [2] was 0.88 (inactive). Further, the normalised cell number in assay [2] (setting [9]) is 1.24; in assay [2] (setting [10]), 1.1.
As for `CCN1CCCC1CNC(=O)c1cc(S(=O)(=O)CC)c(N)cc1OC` (stereo not drawn), in assay [1], the mean signal is 235 (inactive). Besides, the red/green cell ratio (normalised) in assay [2] was 1.01 (inactive). The results for the normalised cell number in assay [2] (setting [9]) and in assay [2] (setting [10]) were 0.89 and 0.9, respectively. The remaining activity in assay [3] is 104% (inactive). The result in assay [4], in assay [5], in assay [6], in assay [7] and in assay [8] was inactive.
As to `Cc1cccc(C)c1OCC(C)N` (stereo not drawn), the mean signal in assay [1] was 227 (inactive). In addition, in assay [2], the red/green cell ratio (normalised) is 1.08 (inactive). For the same molecule, the normalised cell number in assay [2] (setting [9]) turned out to be 1.13; in assay [2] (setting [10]), 1.22. For the same molecule, the remaining activity in assay [3] is 104% (inactive).
For `CCN(CC)CCNC(=O)c1cc(Cl)c(N)cc1OC`, in assay [1], the mean signal is 245 (inactive). The red/green cell ratio (normalised) in assay [2] was 1.02 (inactive). Moreover, the normalised cell number came out at 1.09 in assay [2] (setting [9]) and 1.12 in assay [2] (setting [10]).
With `CN1CCN(c2c(F)cc3c(=O)c(C(=O)O)cn4c3c2SCC4)CC1`, the mean signal in assay [1] is 251 (inactive). The red/green cell ratio (normalised) in assay [2] was 1.06 (inactive) and 1.18 (inactive). Moreover, the normalised cell number in assay [2] (setting [9]) was 1.01 and 0.81; in assay [2] (setting [10]), 1.07 and 0.95.
As to `CCc1oc2ccccc2c1C(=O)c1cc(Br)c(O)c(Br)c1`, the mean signal in assay [1] was 252 (inactive). In addition, the red/green cell ratio (normalised) in assay [2] was 0.88 (inactive). Also, the normalised cell number in assay [2] (setting [9]) stood at 1.08; in assay [2] (setting [10]) it was 0.95.
In the case of `CC[N+](C)(CC)CCOC(=O)C(O)(c1ccccc1)C1CCCCC1` (stereo not drawn), in assay [1], the mean signal was 260 (inactive). Moreover, in assay [2], the red/green cell ratio (normalised) is 0.95 (inactive). Besides, the normalised cell number was 1.13 in assay [2] (setting [9]) and 1.07 in assay [2] (setting [10]).
Turning to `CC(=O)OCC(=O)NCCCOc1cccc(CN2CCCCC2)c1`, in assay [1], the mean signal is 244 (inactive). In addition, the red/green cell ratio (normalised) in assay [2] was 1.02 (inactive). The results for the normalised cell number in assay [2] (setting [9]) and in assay [2] (setting [10]) were 0.98 and 1, respectively.
For the molecule `O=C(NCCN1CCOCC1)c1ccc(Cl)cc1`, the mean signal in assay [1] was 247 (inactive). Moreover, the red/green cell ratio (normalised) in assay [2] was 0.88 (inactive). Moreover, the normalised cell number in assay [2] (setting [9]) turned out to be 0.89; in assay [2] (setting [10]), 0.79.
Consider `NC1CCN(c2nc3c(cc2F)c(=O)c(C(=O)O)cn3-c2ccc(F)cc2F)C1` (stereo not drawn), for which the mean signal in assay [1] was 292 (inactive). Moreover, the red/green cell ratio (normalised) in assay [2] is 0.9 (inactive). The normalised cell number in assay [2] (setting [9]) is 1.14; in assay [2] (setting [10]), 1.02.
The like results for `Cc1ncc([N+](=O)[O-])n1CC(O)CCl` (stereo not drawn) were, in that order, 246 (inactive), 1.07 (inactive), 1.1 and 1.18.
In the case of `C[n+]1ccccc1/C=N/O`, the mean signal in assay [1] is 252 (inactive). Further, the red/green cell ratio (normalised) in assay [2] is 0.85 (inactive). The normalised cell number in assay [2] (setting [9]) was 1.37; in assay [2] (setting [10]), 1.16.
Consider `CN1CCN(C2=Nc3ccccc3Oc3ccc(Cl)cc32)CC1`, for which the mean signal in assay [1] was 262 (inactive). Also, in assay [2], the red/green cell ratio (normalised) is 0.99 (inactive). Also, the normalised cell number was 1.1 in assay [2] (setting [9]) and 1.09 in assay [2] (setting [10]).
`CC1CCN(CCCC(=O)c2ccc(F)cc2)CC1`: the mean signal in assay [1] is 246 (inactive). For the same molecule, the red/green cell ratio (normalised) in assay [2] is 0.9 (inactive). For the same molecule, the normalised cell number in assay [2] (setting [9]) was 0.97; in assay [2] (setting [10]) it was 0.88. In assay [3], the remaining activity is 103% (inactive).
